# Source: PubChem BioAssay (several laboratories)
# An excerpt weighted towards active compounds, which were near 1.4% of everything screened.
# EP2 antag: inhibitors of human EP2 prostaglandin E2 receptor; C6 glioma cells expressing human EP2, cAMP TR-FRET; cells stimulated with saturating PGE2; actives 0.52% (n = 260,000); inhibition, % at 25 µM; P43116;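 active = percent inhibition above 40 after rounding to a whole number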;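 also: rat C6 glioma host cells with rolipram phosphodiesterase inhibitor present; the protocol text gives 20 µM as final concentration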
# Target sequence (P43116 whole entry, looked up): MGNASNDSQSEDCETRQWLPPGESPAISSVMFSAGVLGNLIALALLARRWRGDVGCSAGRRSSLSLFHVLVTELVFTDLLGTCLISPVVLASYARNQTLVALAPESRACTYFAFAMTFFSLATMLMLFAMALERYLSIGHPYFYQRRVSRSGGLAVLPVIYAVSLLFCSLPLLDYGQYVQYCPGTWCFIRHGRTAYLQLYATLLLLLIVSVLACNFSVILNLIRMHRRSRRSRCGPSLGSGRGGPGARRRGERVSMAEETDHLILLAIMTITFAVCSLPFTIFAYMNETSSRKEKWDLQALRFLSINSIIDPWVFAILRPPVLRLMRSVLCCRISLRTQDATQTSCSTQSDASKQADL
# EP2 mod: modulators of human EP2 prostaglandin E2 receptor; induction, % at 25 µM; P43116; AID 940; EP2-expressing cells, cAMP HTRF FRET, PGE2 co-stimulation; actives 0.83% (n = 260,000);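 active = compounds whose cAMP rise, as percent of the full-agonist control response, exceeds 60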;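 also: rat C6 glioma line stably carrying human EP2 under a CMV promoter; the protocol text gives 20 µM as final concentration; 100% = response of wells given 1 µM PGE2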
# HSV replic up: HSV replication enhancement. HSV replication augmentation in cells, fold increase. maximum fold increase. actives 0.005% (n = 220,000). AID 1956; in the data active = maximum fold increase above about 1.5; tested in PC3 cells
# Furin inh: human furin inhibition; purified furin, fluorogenic substrate cleavage; inhibition, % at 20 µM or 30 µM; actives 0.061% (n = 220,000); in the data active = inhibition above about 25%
# Pf gamet viab: kills late stage P. falciparum gametocytes. P. falciparum stage V gametocytes, ATP luminescence, 24 h. inhibition, % at 10.9 µM. actives 0.065% (n = 150,000);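 active = inhibition above the mean plus 3 SD of compounds within the control limits, set per campaign, cut at about 38% in these data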;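 also: 0% = DMSO wells and 100% = medium only without gametocytes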
# EP2 cAMP induct: EP2 receptor cAMP induction, counter-screens negative | shares compounds with EP2 mod | C6 glioma EP2 cells, cAMP HTRF induction; plus low (about EC15) PGE2 agonist | calls only at 20 µM (by protocol) | actives 47% (n = 1,300);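 active = cAMP induction above 50% in the main assay while under 30% in all four parallel counter assays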;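 also: rat C6 glioma cells stably expressing human EP2 receptor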
# Starred values were filed as active, the others as inactive; i = inactive; ? = inconclusive; · = no result given; + = active, no number; ! = not confirmed by another sample.
SMILES,EP2 antag,EP2 mod,HSV replic up,Furin inh,Pf gamet viab,EP2 cAMP induct
Cc1csc(SCC(=O)Nc2cccc3nsnc23)n1,19,20,i,-9,-17,·
Cc1ccc(CN(C(=O)c2csnn2)C(C(=O)NC(C)(C)C)c2ccncc2)cc1 (centres undefined),6,-23,·,·,·,·
COc1ccccc1NC(=O)c1sc2ncn(CC(=O)Nc3ccccc3)c(=O)c2c1C,12,-15,·,·,·,·
N#CC1=C(S)N(c2ccccc2)C2(CCCCC2)NC1=O,13,71*,·,-10,-9,i
O=C(Nc1ccccc1N1CCCCC1)c1ccc(Cl)c([N+](=O)[O-])c1,8,59,i,-3,·,+
CC(=O)N(C(C)=O)n1c(C)nc2sc3c(c2c1=O)CCCC3,2,26,i,-9,-3,·
CCOc1ccccc1NC(=O)c1c(Br)cnn1C,3,69*,i,-4,·,i
O=C1ON=C(c2ccccc2)/C1=C/c1ccc(O)cc1,·,·,·,·,0,·
COc1ccccc1NC(=O)CN1C(=O)C(C)(C)Oc2ccc(C(=O)NC3CCCC3)cc21,8,31,·,·,·,·
COc1cccc2cc(C(=O)C3=C(O)C(=O)N(Cc4ccco4)C3c3cccnc3)oc12 (centres undefined),24,50,i,-22,·,·
OCCCNc1nc(-c2ccc(Cl)cc2)nnc1-c1ccc(Br)cc1,13,77*,i,2,·,+
Cc1ccnc(SCC(=O)n2c3c(c4ccccc42)CC(C)CC3)n1 (centres undefined),-7,74*,i,-15,·,+
COC(=O)c1cc(CC(=O)c2ccc(O)cc2O)c(C)o1,1,40,i,-8,·,·
CCOC(=O)C1CCCC(NS(=O)(=O)c2ccc(NC(C)=O)cc2)C1 (centres undefined),7,7,i,-22,10,·
CCCCc1nc(N2CCOCC2)c(C#N)c2c1CCCC2,11,79*,i,-8,2,i
Cc1cccc(OCC(=O)N2CCC(N3CCCCCC3)CC2)c1,10,8,i,-27,12,·
O=C1C(Cl)=C(N2CCN(c3ccccn3)CC2)C(=O)c2ccccc21,7,-80,·,·,·,·
CCN(CC)c1ccc(/C=C2\C(=O)c3ccc(C(=O)O)cc3C2=O)cc1,11,74*,?,-33,·,+
Cn1c(SCC(=O)N/N=C/c2cc([N+](=O)[O-])ccc2O)nnc1-c1ccccc1,9,16,i,-12,-33,·
CCC(CC)c1nnc(NC(=O)Oc2ccccc2)s1,9,0,i,-3,18,·
COc1cccc2c1C(=O)c1c(O)c3c(c(O)c1C2=O)C[C@@](O)(C(C)=O)C[C@@H]3O[C@H]1C[C@H](N)[C@H](O)[C@H](C)O1,·,0,·,1,·,·
Fc1cccc(C[n+]2csc3ccccc32)c1,2,36,i,-4,-41,·
Cc1ccc(N=C2NC(=O)c3cc([N+](=O)[O-])ccc32)cc1,7,23,i,-7,-28,·
O=c1ccn(-c2ccccc2)[nH]1,5,36,i,-20,11,·
CC1CCC(N2CCN(c3ncccn3)CC2)CC1 (centres undefined),5,15,i,-22,·,·
SMILES,EP2 antag,EP2 mod,HSV replic up,Furin inh,Pf gamet viab,EP2 cAMP induct
Cc1cc(C)c2cc(C)c(SCC(=O)NCc3ccco3)nc2c1,7,77*,i,-19,3,+
O=C(COc1ccccc1Cl)Nc1nc2ccc(F)cc2s1,10,-33,·,·,·,·
COc1ccc(C(C)=O)cc1CSc1nc2ccccc2c(=O)n1-c1cccc(C)c1,9,28,i,-23,14,·
CCCCC(=O)Nc1ccc2c3c(cccc13)C(=O)N2CC,9,-23,i,-13,-5,·
Oc1ccc(/C=N/N2CCN(C3c4ccccc4-c4ccccc43)CC2)c(O)c1,6,66*,i,-10,0,i
CCOc1ccc(/C=N/NC(=O)c2nnn(-c3nonc3N)c2-c2ccc(OCC)cc2)cc1,10,18,i,-31,-8,·
CC(=O)N1c2ccccc2C(C)CC12CCCCC2 (centres undefined),8,93*,i,-23,-2,+
COc1ccc2ccc(=O)oc2c1CC=C(C)C,9,67*!,i,-13,·,+
